According to article PMC7862700, “An all-to-all approach to the identification of sequence-specific readers for epigenetic DNA modifications on cytosine”:

Tests used:
Experiment in all cases: DAPPL (digital affinity profiling via proximity ligation, sequencing); 10 mM Tris-HCl pH 7.5, 50 mM NaCl, 1 mM DTT, 4% glycerol, room temperature, 30 min; GST-TFs on glutathione beads, 16-mer random dsDNA library, 0.1% formaldehyde crosslink after washing; high values mean tight binding
FEV = biological target: T1, FEV (Homo sapiens, UniProt Q99581 1-238); details: protein: recombinant; tags: N-terminal GST; dsDNA, one strand shown
T1 sequence: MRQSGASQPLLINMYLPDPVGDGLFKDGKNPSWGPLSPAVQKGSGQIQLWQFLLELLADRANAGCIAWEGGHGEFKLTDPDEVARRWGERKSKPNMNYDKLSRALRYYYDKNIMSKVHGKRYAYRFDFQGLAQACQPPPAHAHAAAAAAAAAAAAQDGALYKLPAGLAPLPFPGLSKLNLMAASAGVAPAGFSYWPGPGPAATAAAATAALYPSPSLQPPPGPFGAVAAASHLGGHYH
Method in brief: (§1)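 Binding signal is given per hexamer as its read frequency for a factor divided by its frequency in the tag-only sample. GST-fused human transcription factors were expressed in yeast, captured on glutathione beads, barcoded with DNA and pooled with that sample, then incubated with 200 nmole of a 16-mer random double-stranded DNA library in Tris/NaCl/DTT/glycerol buffer for 30 min at room temperature. The pools were then washed, crosslinked, proximity-ligated, amplified by PCR and sequenced on an Illumina NextSeq500.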

ETV5 = ETV5 (Homo sapiens, UniProt P41161 1-510); details: protein: recombinant; tags: N-terminal GST; dsDNA, one strand shown
Method in brief: as §1

HSF1 = HSF1 (Homo sapiens, UniProt Q00613 1-529); details: protein: recombinant; tags: N-terminal GST; chain copies: 3; dsDNA, one strand shown
Method in brief: as §1

SPIC = biological target: T2, SPIC (Homo sapiens, UniProt Q8N5J4 1-248); details: protein: recombinant; tags: N-terminal GST; dsDNA, one strand shown
T2 sequence: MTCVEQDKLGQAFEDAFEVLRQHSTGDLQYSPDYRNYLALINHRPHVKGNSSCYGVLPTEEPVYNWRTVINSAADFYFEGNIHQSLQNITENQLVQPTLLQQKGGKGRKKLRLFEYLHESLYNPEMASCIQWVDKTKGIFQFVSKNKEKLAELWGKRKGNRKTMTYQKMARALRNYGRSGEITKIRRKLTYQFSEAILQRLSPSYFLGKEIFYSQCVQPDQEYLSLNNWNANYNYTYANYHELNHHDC
Method in brief: as §1

ELF4 = ELF4 (Homo sapiens, UniProt Q99607 1-663); details: protein: recombinant; tags: N-terminal GST; dsDNA, one strand shown
Method in brief: as §1

ELK4 = biological target: T3, ELK4 (Homo sapiens, UniProt P28324-2 1-405); details: protein: recombinant; tags: N-terminal GST; dsDNA, one strand shown
T3 sequence: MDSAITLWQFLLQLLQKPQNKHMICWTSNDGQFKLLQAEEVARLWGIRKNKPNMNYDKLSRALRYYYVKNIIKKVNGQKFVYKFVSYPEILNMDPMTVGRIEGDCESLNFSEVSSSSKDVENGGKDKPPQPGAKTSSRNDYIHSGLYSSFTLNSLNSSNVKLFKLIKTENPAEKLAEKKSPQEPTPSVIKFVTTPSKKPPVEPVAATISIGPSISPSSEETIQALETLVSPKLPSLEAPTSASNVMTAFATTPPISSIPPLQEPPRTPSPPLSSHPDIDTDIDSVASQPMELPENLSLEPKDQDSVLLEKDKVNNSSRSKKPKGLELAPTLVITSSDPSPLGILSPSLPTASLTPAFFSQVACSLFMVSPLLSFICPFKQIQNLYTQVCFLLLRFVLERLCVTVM
Method in brief: as §1

ETV2 = biological target: T4, ETV2 (Homo sapiens, UniProt O00321 1-342); details: protein: recombinant; tags: N-terminal GST; dsDNA, one strand shown
T4 sequence: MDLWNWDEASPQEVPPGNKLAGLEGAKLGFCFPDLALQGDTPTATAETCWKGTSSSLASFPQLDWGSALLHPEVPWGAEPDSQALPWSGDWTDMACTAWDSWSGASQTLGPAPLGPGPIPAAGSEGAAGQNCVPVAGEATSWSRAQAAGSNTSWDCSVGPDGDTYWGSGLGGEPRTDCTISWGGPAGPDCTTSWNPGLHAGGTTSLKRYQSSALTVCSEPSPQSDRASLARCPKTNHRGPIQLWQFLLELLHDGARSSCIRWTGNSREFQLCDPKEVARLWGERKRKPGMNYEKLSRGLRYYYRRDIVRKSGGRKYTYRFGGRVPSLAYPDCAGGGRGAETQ
Method in brief: as §1

ELF3 = biological target: T5, ELF3 (Homo sapiens, UniProt P78545 1-371); details: protein: recombinant; tags: N-terminal GST; dsDNA, one strand shown
T5 sequence: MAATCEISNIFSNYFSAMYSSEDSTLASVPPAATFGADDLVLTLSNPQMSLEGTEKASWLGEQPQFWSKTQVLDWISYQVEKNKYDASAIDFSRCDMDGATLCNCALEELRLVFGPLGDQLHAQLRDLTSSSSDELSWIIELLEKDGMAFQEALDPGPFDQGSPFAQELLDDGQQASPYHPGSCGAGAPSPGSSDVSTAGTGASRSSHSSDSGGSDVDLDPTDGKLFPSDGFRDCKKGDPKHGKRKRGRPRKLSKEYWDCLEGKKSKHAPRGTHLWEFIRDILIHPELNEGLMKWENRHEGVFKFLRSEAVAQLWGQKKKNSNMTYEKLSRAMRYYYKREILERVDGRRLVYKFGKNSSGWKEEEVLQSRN
Method in brief: as §1

CRX = CRX (Homo sapiens, UniProt O43186 1-299); details: protein: recombinant; tags: N-terminal GST; dsDNA, one strand shown
Method in brief: as §1

ETV1 = ETV1 (Homo sapiens, UniProt P50549 1-477); details: protein: recombinant; tags: N-terminal GST; dsDNA, one strand shown
Method in brief: as §1

ERF = biological target: T6, ERF (Homo sapiens, UniProt P50548 1-548); details: protein: recombinant; tags: N-terminal GST; dsDNA, one strand shown
T6 sequence: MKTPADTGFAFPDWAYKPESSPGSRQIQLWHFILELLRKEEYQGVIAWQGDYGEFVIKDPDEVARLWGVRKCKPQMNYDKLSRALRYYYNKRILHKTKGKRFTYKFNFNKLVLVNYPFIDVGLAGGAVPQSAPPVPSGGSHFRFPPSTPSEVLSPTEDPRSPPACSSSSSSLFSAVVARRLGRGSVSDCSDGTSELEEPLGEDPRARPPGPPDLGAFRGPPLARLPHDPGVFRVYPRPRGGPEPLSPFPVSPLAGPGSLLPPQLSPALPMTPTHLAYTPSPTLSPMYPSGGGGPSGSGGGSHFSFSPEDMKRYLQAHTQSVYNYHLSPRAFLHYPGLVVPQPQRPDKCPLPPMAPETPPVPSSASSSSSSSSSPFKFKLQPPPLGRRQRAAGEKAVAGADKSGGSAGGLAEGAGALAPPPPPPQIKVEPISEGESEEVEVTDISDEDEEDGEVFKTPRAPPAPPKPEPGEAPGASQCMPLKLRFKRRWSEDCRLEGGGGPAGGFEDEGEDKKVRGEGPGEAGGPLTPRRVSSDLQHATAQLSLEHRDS
Method in brief: as §1

ETV3L = biological target: T7, ETV3L (Homo sapiens, UniProt Q6ZN32 1-361); details: protein: recombinant; tags: N-terminal GST; dsDNA, one strand shown
T7 sequence: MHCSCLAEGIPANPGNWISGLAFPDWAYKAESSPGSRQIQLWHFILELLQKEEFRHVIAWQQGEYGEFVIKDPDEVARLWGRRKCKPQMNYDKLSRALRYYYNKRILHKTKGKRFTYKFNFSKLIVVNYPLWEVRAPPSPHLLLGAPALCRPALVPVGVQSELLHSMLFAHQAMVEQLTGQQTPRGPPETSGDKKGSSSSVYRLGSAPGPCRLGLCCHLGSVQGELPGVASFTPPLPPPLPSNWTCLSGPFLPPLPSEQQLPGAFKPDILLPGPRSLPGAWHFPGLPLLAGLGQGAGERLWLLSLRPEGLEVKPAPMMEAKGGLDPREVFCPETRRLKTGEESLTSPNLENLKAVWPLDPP
Method in brief: as §1

ETS2 = biological target: T8, ETS2 (Homo sapiens, UniProt P15036 1-469); details: protein: recombinant; tags: N-terminal GST; dsDNA, one strand shown
T8 sequence: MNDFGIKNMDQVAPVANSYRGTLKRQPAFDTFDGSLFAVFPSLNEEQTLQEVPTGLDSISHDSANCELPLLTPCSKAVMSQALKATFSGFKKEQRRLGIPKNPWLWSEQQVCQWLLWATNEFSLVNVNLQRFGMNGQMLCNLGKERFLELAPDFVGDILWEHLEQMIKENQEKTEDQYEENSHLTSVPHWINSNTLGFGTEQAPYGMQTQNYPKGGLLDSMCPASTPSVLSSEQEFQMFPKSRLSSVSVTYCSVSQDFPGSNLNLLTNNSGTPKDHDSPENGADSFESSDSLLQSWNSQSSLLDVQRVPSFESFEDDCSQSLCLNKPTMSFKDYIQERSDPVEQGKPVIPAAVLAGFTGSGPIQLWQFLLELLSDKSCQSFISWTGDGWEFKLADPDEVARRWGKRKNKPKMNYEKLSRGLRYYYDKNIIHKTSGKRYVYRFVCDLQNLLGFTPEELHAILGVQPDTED
Method in brief: as §1

SPDEF = biological target: T9, SPDEF (Homo sapiens, UniProt O95238 1-335); details: protein: recombinant; tags: N-terminal GST; dsDNA, one strand shown
T9 sequence: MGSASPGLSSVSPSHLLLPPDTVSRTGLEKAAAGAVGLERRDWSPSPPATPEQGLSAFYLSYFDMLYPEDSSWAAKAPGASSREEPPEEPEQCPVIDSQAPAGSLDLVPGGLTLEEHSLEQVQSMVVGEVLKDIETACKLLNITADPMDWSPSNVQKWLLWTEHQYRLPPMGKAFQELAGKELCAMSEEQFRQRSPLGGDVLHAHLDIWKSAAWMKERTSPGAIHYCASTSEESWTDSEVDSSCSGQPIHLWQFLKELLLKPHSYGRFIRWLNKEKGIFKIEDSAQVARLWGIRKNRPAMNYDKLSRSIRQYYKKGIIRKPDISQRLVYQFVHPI
Method in brief: as §1

ETV7 = biological target: T10, ETV7 (Homo sapiens, UniProt Q9Y603 1-341); details: protein: recombinant; tags: N-terminal GST; dsDNA, one strand shown
T10 sequence: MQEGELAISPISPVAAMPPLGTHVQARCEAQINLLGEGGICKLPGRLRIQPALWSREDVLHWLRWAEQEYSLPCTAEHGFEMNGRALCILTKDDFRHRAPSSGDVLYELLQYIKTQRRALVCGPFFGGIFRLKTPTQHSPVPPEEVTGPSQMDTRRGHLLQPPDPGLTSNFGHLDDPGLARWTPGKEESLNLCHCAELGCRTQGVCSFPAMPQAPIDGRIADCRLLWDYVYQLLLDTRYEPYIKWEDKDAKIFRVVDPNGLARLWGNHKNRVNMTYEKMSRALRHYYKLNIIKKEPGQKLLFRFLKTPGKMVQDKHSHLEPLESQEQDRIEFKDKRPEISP
Method in brief: as §1

ELF5 = biological target: T11, ELF5 (Homo sapiens, UniProt Q9UKW6-2 1-255); details: protein: recombinant; tags: N-terminal GST; dsDNA, one strand shown
T11 sequence: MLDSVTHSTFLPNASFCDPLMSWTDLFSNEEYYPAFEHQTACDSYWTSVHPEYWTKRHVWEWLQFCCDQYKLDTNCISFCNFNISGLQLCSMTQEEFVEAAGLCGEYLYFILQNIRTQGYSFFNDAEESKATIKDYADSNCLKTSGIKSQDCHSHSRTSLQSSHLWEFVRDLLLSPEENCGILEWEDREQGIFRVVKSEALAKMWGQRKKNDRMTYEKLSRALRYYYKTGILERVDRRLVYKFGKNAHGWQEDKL
Method in brief: as §1

ETV3 = biological target: T12, ETV3 (Homo sapiens, UniProt P41162-2 1-143); details: protein: recombinant; tags: N-terminal GST; dsDNA, one strand shown
T12 sequence: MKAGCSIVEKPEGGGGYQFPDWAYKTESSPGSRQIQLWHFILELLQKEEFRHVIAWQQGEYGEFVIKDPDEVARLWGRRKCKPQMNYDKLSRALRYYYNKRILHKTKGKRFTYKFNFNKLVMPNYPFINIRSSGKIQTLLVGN
Method in brief: as §1

ETV6 = ETV6 (Homo sapiens, UniProt P41212 1-452); details: protein: recombinant; tags: N-terminal GST; dsDNA, one strand shown
Method in brief: as §1

Chain of CRX (O43186 whole entry): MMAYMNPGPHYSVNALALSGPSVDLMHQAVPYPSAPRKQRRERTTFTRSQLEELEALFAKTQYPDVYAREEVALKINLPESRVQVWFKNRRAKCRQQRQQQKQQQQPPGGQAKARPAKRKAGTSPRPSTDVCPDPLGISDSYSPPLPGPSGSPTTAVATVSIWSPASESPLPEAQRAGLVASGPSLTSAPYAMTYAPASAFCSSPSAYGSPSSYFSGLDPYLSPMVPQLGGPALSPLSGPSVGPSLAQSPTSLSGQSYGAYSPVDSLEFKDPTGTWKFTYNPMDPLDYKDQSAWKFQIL
Chain of ETV1 (P50549 whole entry): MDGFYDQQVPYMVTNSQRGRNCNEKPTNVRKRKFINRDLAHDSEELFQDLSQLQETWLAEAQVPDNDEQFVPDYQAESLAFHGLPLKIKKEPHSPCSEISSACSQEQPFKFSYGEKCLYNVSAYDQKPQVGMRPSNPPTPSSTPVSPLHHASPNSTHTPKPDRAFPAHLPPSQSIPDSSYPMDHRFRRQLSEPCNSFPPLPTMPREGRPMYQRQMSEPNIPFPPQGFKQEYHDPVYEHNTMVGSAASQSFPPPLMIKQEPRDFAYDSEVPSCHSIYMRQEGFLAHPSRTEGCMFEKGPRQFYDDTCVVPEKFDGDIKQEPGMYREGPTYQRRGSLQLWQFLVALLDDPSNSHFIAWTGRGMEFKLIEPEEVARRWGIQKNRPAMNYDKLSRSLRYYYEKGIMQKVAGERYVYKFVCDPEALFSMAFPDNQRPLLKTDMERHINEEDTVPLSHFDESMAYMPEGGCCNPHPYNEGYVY
Chain of ETV5 (P41161 whole entry): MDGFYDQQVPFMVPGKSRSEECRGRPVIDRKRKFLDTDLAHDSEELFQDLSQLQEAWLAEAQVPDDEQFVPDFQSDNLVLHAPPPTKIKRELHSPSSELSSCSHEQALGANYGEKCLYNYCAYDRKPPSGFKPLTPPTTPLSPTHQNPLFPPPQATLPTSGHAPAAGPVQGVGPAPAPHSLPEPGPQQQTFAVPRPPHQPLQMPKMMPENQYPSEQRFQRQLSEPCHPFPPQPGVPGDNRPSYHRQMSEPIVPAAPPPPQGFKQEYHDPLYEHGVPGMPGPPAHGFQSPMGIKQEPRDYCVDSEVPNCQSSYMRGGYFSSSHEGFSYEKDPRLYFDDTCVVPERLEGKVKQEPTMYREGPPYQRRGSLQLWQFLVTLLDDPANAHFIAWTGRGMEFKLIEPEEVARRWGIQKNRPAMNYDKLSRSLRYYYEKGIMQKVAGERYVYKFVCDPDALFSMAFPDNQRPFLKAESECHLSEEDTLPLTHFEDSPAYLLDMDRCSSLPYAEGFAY
Chain of ETV6 (P41212 whole entry): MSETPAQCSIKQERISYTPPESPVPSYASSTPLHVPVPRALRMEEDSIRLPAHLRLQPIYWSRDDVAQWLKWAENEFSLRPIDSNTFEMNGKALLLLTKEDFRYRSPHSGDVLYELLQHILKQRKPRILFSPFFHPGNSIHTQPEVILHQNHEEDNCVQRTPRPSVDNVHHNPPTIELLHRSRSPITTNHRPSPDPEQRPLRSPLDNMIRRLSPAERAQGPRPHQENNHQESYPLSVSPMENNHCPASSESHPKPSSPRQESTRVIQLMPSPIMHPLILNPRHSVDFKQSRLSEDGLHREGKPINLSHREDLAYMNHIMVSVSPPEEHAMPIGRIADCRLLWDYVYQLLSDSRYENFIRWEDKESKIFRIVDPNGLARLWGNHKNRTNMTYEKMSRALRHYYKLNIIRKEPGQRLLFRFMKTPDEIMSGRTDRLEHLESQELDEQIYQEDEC
Chain of ELF4 (Q99607 whole entry): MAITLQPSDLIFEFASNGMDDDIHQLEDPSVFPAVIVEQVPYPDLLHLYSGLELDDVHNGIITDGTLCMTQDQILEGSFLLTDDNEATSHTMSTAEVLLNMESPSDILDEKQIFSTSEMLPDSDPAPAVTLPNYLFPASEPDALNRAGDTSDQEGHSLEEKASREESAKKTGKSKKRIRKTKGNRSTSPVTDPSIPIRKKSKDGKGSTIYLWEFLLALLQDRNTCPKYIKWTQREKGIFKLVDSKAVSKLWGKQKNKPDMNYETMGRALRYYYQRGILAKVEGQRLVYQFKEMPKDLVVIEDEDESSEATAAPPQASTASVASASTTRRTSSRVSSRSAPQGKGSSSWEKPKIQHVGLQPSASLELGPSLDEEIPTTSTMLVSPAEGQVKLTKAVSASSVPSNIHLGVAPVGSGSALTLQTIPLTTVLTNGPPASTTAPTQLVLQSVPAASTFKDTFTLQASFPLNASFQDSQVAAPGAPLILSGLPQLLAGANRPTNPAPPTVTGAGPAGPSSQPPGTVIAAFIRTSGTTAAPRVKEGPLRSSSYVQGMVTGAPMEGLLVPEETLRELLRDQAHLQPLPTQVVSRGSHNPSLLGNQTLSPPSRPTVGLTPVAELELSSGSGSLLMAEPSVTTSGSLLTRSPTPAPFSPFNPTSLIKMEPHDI
Chain of HSF1 (Q00613 whole entry): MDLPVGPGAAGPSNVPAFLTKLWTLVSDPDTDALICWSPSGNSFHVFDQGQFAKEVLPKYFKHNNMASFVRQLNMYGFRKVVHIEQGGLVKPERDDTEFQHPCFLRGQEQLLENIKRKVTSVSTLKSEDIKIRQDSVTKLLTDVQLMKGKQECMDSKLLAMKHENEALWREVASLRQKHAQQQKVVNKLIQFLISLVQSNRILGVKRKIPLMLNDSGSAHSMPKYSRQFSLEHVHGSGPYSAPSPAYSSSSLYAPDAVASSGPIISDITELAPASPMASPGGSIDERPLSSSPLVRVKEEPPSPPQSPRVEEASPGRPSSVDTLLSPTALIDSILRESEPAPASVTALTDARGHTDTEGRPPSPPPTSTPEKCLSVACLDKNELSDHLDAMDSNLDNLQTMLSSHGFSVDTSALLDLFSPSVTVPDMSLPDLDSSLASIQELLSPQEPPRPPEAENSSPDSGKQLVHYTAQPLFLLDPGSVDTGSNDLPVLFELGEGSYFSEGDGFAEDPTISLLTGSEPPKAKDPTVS

With ACCATA the binding signal (FEV) was 1.17 fold enrichment (6-mer frequency, TF over GST control), the binding signal (ETV5) was 1.21 fold enrichment (6-mer frequency, TF over GST control) and the binding signal (HSF1) was 1.08 fold enrichment (6-mer frequency, TF over GST control). The binding signal (SPIC) was 1.22 fold enrichment (6-mer frequency, TF over GST control), the binding signal (ELF4) was 1.21 fold enrichment (6-mer frequency, TF over GST control) and the binding signal (ELK4) was 1.31 fold enrichment (6-mer frequency, TF over GST control). The binding signal (ETV2) was 1.17 fold enrichment (6-mer frequency, TF over GST control), the binding signal (ELF3) was 1.14 fold enrichment (6-mer frequency, TF over GST control) and the binding signal (CRX) was 1.14 fold enrichment (6-mer frequency, TF over GST control). The binding signal (ETV1) was 1.09 fold enrichment (6-mer frequency, TF over GST control), the binding signal (ERF) was 1.15 fold enrichment (6-mer frequency, TF over GST control) and the binding signal (ETV3L) was 1.25 fold enrichment (6-mer frequency, TF over GST control). The binding signal (ETS2) was 1.17 fold enrichment (6-mer frequency, TF over GST control), the binding signal (SPDEF) was 1.17 fold enrichment (6-mer frequency, TF over GST control) and the binding signal (ETV7) was 1.11 fold enrichment (6-mer frequency, TF over GST control). The binding signal (ELF5) was 1.15 fold enrichment (6-mer frequency, TF over GST control), the binding signal (ETV3) was 1.19 fold enrichment (6-mer frequency, TF over GST control) and the binding signal (ETV6) was 1.16 fold enrichment (6-mer frequency, TF over GST control).
